# KLK7 zymogen act = activators of human kallikrein-7 zymogen; P49862; purified proKLK7, EDANS-DABCYL substrate fluorescence; 100% is mature enzyme control, 0% vehicle; activation, % at 7 µM; 0.9% of 370,000 active; AID 652039;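 active = activation above the mean of all tested compounds plus 3 SD, computed per campaign excluding outliers beyond control limits, cut at about 13% in these data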
# ADAM17 inh = ADAM17 inhibition, QFRET primary screen; recombinant ADAM17, EDANS/DABCYL FRET peptide cleavage; inhibition, % at 6.95 µM; P78536; 0.83% of 370,000 active; AID 720648;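 active = inhibition above the mean of compounds lying between control limits plus 3 SD, set per campaign, cut at about 8.5% in these data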;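 note: 0% = DMSO-only wells as the low control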
# ADAM10 inh = ADAM10 inhibition, QFRET primary screen; recombinant ADAM10, EDANS/DABCYL FRET peptide cleavage, 3 h; 0.62% of 370,000 active; O14672; inhibition, % at 7 µM;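 active = inhibition above a per-campaign cutoff equal to the mean of compounds falling between control-based bounds plus 3 SD, cut at about 20% in these data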;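 note: 0% = DMSO wells while the 100% control is not disclosed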
# Target sequence (O14672 214-748 limits assumed): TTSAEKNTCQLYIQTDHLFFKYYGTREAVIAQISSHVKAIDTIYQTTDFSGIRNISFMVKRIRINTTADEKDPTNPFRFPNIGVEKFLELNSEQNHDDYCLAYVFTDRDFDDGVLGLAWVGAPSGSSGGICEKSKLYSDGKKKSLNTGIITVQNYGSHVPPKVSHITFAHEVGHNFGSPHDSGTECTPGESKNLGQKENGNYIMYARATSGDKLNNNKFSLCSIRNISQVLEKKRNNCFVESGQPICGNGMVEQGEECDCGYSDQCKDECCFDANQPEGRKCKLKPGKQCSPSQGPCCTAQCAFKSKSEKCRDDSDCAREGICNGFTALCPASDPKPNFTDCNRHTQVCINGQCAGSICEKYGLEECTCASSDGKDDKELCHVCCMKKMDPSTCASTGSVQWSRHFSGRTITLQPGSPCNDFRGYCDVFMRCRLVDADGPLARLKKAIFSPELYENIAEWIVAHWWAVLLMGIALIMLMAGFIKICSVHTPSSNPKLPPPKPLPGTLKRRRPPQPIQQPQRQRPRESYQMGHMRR
# PLC-beta3 inh = blocks human PLC-beta3 enzyme activity. Purified PLC-beta3, fluorogenic substrate, fluorescence. inhibition, % at 12.2 µM. 0.18% of 370,000 active. AID 720704; in the data active = inhibition above about 11%;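 note: 0% = median of compound wells on plate and 100% = full blocker control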
# PLC-gamma1 inh = blocks human PLC-gamma1 enzyme activity; P19174; purified PLC-gamma1, fluorogenic substrate, fluorescence; inhibition, % at 12.2 µM; 0.84% of 370,000 active; AID 720700; in the data active = inhibition above about 9.5%
# proKLK7 act conf = confirmation of human kallikrein-7 zymogen activators; shares compounds with KLK7 zymogen act; purified proKLK7, EDANS-DABCYL substrate fluorescence; scaled: vehicle 0, mature enzyme 100; activation, % at 7 µM; 68% of 3,200 active; AID 686949;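 active = activation, as change over the incubation, above the mean of all tested compounds plus 3 SD, cut at about 13% in these data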
# EDANS interfere = counter-screen for kallikrein-7 activators: EDANS-DABCYL optical interference; shares compounds with KLK7 zymogen act; EDANS-DABCYL substrate fluorescence interference, no enzyme, 4 h; solvent 0%, active enzyme control 100%; activation, % at 7 µM; 80% of 3,200 active; AID 686952;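 active = activation above the all-compound mean plus 3 SD, ignoring values outside control-based bounds, cut at about 4.8% in these data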;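 note: value is the 4 h activation minus the activation read at time zero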
# EDANS interf = EDANS fluorescence interference in dose response, no enzyme; shares compounds with KLK7 zymogen act; EDANS-DABCYL peptide fluorescence interference; EC50, µM; 20% of 250 active; AID 720493;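 active = compounds that raise the fluorescence signal in this interference counterscreen, with EC50 at or below 10 µM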;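 note: intact quenched peptide substrate alone read at 355 nm excitation and 520 nm emission; signal is fluorescence gain from T0 to T4 after four hours at room temperature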
# Starred values were filed as active, the others as inactive; i = inactive; . = no result given. Hits are enriched below; roughly 2.9% of the tested compounds scored in any of these assays.
SMILES,KLK7 zymogen act,ADAM17 inh,ADAM10 inh,PLC-beta3 inh,PLC-gamma1 inh,proKLK7 act conf,EDANS interfere,others
CCc1ccc([C@@H]2C[C@H]3[C@@H](CN2S(=O)(=O)c2ccc(C)cc2)C(=O)C[C@@H](c2ccc(C)cc2)N3S(=O)(=O)c2ccc(C)cc2)cc1,0,-1,-9,3,-2,.,.,
FC(F)(F)c1nc2nc(Cl)c(Cl)nc2n1CCCN1CCOCC1,25*,-286,i,-295,-233,2,2,
Cc1ccc(S(=O)(=O)NC(C(=O)Oc2ccc3c(C)c(Cl)c(=O)oc3c2)c2ccccc2)cc1 (stereo not given),55*,i,i,i,i,69*,78*,
CCCNC(=O)CN1C(=O)NC(CCc2ccccc2)C1=O (stereo not given),0,0,-1,2,-1,.,.,
COc1cccc(C=NNC(=O)C(C)SC(C)C(=O)NN=Cc2cccc(OC)c2)c1 (stereo not given),1,-1,-2,4,0,.,.,
Nc1nc2ccc(Cl)cc2cc1C(=O)NC1CC1,16*,-253,i,-387,-282,12,8.8*,
CCCN1C(=O)c2ccccc2NC1c1ccc(O)c(OCC)c1 (stereo not given),14*,-253,i,-289,-207,10,6.7*,
CC(=O)c1c[nH]c(C(=O)NCC2CCCO2)c1 (stereo not given),40*,-2,-6,0,-1,0,0,
COC(=O)c1cc(-c2ccc(OC)cc2)nc2nc(SC)[nH]c(=O)c12,25*,-196,-491,i,-424,21*,17*,EDANS interf=>70
N#CC(C#N)=Cc1c[nH]c(=O)c(C#N)c1Nc1ccccc1,62*,i,i,i,i,63*,62*,
c1ccc(CNc2nc(Oc3ccncc3)c3sccc3n2)cc1,15*,-218,i,i,-410,10,4.9*,
COc1ccc(CN(CCN2CCOCC2)C(=O)c2cc(F)ccc2F)cc1OC,0,2,-2,3,2,.,.,
C=CCCC(=O)N1C[C@H]2CON(C)[C@H]2C[C@H]1c1ccc(N2CCCCC2)cc1,0,-3,-7,-5,-6,.,.,
Cc1occc1-c1nnc(SCC(=O)Nc2ccncc2)n1-c1ccccc1,1,-1,-2,-1,2,.,.,
CCOC(=O)Nc1n[nH]c(NC(=O)OCC)c1[N+](=O)[O-],0,-1,1,4,2,.,.,
CN1C(=O)c2ccccc2Sc2ccc(NC(=O)NC3CC3)cc21,0,0,1,4,4,.,.,
N/N=C/C(=N\Nc1ccc(Cl)cc1)C(=O)c1ccncc1,0,0,14,-4,5,.,.,
CC(=O)Oc1cc2oc(=O)cc(C)c2cc1Cl,82*,i,i,i,i,368*,377*,
COC(=O)C(Cc1c[nH]c2ccccc12)NC(=O)c1cccs1 (stereo not given),0,-2,-2,-7,1,.,.,
C=CCN1C(=O)[C@@H](CC(=O)NCc2ccc(C)o2)[C@]2(C(=O)OC)CCCCC=C12,1,2,2,1,3,.,.,
COC(=O)C1CN(CCO)CCS(=O)(=O)N1Cc1cccc(Cl)c1 (stereo not given),0,-2,2,-2,0,.,.,
COc1ccc(C2Nc3ccccc3C(=O)N2Cc2ccco2)cc1COc1ccc(F)cc1 (stereo not given),-15,-85,-308,-188,-147,.,.,
CC(C)Nc1nc(-c2ccccc2CO)c2sccc2n1,22*,-444,i,-479,-361,17*,11*,EDANS interf=>70
NC(=O)C1(N2CCCCC2)CCN(S(=O)(=O)c2ccccc2)CC1,0,-5,-6,-7,4,.,.,
CN1C(c2ccccc2)CC(C)(O)CC1c1ccccc1 (stereo not given),0,-1,4,2,4,.,.,
COCc1c(Br)c(C)nc2sc3c(=O)[nH]nnc3c12,0,-8,5,-22,5,.,.,

# Screens from PubChem.
